According to the supplement of paper PMC10849652:
The full data set covers some 7,900 targets. This sample favours those with a hit. About 0.6% of all pairs of compound and target were hits. Unmarked numbers belong to inactive results.

Experiments:
Test in all cases: log2 fold change, soluble protein after heating vs DMSO (PISA); higher = thermal stabilisation; K562 cells, 10 uM, 30 min; active = over 0.2 and 3.5 SD of the protein, either way, in both replicates (recomputed)
[1] = compound: CC1=C(C=C(C=C1)NC(=O)C2=CC(=CC=C2)C(C)(C)C#N)NC3=CC4=C(C=C3)N=CN(C4=O)C
In short: (§1)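 Aliquots of K562 cells (2×10^6 cells/mL) treated with 10 μM compound for 30 min were heated for 3 min over 48°C-58°C. After pooling and extraction in PBS with 0.5% NP-40 at 4°C, soluble protein from a 21,000xg, 90 min spin was quantified by TMTpro 16plex LC-MS/MS with channel sums equalised. Thermal stability is expressed against control samples, from duplicates, as a log2 fold change.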

[2] = compound: CC1=C(C=C(C=C1)NC(=O)C2=CC(=CC=C2)N(C)C)NC(=O)C3=CC=C(C=C3)O
In short: as §1

[3] = compound: CC1=CC=C(C=C1)SC2=C3C=C(SC3=CN=C2)C(=O)N
In short: as §1

[4] = compound: CC1=NC(=CC=C1)C2=C(N=C(N2)C(C)(C)C)C3=CC4=NC=CN=C4C=C3
In short: as §1

Nexturastat A = compound: CCCCN(Cc1ccc(C(=O)NO)cc1)C(=O)Nc1ccccc1 [Nexturastat A]
In short: as §1

vemurafenib = compound: CCCS(=O)(=O)Nc1ccc(F)c(C(=O)c2c[nH]c3ncc(-c4ccc(Cl)cc4)cc23)c1F [vemurafenib]
In short: as §1

[5] = compound: CCCS(=O)(=O)Nc1ccc(F)c(C(=O)c2c[nH]c3ncc(Cl)cc23)c1F
In short: as §1

[6] = compound: CCCc1cc(C)[nH]c(=O)c1CNC(=O)c1cc(-c2ccnc(N3CCN(C)CC3)c2)cc2c1cnn2C(C)C
In short: as §1

givinostat = compound: CCN(CC)Cc1ccc2cc(COC(=O)Nc3ccc(C(=O)NO)cc3)ccc2c1 [givinostat]
In short: as §1

barasertib = compound: CCN(CCCOc1ccc2c(Nc3cc(CC(=O)Nc4cccc(F)c4)[nH]n3)ncnc2c1)CCOP(=O)(O)O [barasertib]
In short: as §1

UniProt Q9HAW4, sequence (Q9HAW4 whole entry, looked up): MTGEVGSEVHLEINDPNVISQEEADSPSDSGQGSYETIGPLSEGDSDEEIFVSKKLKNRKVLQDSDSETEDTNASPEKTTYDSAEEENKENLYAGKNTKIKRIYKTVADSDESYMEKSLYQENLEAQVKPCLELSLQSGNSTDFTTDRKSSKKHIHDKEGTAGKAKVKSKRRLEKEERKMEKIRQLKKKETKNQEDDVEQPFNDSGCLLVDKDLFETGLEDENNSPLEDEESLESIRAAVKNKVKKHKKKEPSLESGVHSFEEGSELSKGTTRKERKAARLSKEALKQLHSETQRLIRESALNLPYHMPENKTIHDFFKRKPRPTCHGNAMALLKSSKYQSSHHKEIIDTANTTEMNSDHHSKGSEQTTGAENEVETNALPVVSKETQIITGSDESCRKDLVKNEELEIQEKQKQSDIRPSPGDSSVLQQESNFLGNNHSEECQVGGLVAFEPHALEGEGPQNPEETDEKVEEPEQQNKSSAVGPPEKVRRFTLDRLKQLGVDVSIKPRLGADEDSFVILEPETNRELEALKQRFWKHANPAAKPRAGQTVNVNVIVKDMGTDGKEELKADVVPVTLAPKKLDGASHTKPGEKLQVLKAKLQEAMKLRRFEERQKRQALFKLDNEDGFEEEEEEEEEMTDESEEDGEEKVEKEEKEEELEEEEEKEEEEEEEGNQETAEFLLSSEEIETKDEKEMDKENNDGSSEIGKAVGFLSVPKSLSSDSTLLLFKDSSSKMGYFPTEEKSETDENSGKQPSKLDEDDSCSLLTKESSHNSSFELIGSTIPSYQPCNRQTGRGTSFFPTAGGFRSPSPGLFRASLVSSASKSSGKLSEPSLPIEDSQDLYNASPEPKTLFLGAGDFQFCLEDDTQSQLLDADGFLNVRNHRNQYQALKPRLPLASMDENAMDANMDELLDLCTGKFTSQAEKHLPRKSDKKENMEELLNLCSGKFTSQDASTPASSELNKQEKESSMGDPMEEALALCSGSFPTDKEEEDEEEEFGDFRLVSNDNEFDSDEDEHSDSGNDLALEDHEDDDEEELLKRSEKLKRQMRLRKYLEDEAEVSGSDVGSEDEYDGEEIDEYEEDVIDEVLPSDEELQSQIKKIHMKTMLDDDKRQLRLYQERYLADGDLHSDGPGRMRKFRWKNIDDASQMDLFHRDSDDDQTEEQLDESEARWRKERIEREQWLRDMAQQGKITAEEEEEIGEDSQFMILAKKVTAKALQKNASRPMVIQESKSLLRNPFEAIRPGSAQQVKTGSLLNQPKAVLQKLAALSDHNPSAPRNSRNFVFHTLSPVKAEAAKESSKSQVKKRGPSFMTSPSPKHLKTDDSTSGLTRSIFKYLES
UniProt Q6UUV7, sequence (Q6UUV7 whole entry, looked up): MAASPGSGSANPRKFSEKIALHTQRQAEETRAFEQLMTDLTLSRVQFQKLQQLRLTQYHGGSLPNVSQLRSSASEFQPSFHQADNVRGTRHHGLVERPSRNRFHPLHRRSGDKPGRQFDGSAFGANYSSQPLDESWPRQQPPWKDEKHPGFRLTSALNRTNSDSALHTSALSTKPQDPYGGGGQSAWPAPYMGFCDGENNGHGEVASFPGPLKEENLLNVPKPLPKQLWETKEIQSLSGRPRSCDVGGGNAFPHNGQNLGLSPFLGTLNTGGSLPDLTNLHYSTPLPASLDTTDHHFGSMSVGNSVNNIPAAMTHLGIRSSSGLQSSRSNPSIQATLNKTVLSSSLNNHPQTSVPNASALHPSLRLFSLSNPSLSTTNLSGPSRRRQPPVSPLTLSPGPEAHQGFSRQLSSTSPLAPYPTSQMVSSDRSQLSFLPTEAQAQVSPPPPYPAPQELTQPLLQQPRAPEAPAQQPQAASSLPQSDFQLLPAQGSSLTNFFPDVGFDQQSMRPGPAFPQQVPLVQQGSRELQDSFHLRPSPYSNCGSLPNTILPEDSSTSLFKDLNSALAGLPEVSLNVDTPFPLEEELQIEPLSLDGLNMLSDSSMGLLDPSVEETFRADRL
UniProt Q9Y2V0, sequence (Q9Y2V0 whole entry, looked up): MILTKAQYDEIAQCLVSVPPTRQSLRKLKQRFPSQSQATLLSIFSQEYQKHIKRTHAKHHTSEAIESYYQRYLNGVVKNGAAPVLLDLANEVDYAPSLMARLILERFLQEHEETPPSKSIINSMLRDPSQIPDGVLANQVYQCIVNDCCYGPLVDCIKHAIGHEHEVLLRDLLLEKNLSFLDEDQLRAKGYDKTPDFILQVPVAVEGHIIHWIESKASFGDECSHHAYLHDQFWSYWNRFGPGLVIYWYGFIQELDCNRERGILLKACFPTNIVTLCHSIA
UniProt O60583, sequence (O60583 whole entry, looked up): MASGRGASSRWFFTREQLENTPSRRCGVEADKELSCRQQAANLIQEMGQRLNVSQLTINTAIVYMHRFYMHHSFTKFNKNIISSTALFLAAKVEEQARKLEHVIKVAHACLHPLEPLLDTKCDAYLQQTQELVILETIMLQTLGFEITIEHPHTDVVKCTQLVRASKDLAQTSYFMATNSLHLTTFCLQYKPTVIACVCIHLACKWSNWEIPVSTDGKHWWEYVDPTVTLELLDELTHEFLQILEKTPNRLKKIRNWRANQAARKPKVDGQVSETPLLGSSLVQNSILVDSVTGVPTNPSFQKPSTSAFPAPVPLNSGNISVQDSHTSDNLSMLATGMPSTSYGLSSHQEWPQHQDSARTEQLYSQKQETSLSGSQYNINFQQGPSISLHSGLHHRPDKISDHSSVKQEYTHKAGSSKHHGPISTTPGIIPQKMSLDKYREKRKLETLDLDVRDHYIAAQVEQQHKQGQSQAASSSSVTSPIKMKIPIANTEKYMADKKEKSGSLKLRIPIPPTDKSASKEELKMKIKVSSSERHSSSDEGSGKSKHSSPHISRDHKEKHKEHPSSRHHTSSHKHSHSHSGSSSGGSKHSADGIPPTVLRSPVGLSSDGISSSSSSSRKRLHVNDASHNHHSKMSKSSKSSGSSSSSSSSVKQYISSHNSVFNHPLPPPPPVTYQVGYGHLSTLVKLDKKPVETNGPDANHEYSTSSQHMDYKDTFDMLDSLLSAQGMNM
UniProt Q9H444, sequence (Q9H444 whole entry, looked up): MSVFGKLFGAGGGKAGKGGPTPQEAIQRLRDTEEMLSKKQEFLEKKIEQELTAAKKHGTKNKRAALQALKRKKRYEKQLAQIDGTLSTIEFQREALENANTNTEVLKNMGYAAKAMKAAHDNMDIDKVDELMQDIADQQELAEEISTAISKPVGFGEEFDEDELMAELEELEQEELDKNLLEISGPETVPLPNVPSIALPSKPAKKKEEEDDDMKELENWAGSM
UniProt Q6P5X5, sequence (Q6P5X5 whole entry, looked up): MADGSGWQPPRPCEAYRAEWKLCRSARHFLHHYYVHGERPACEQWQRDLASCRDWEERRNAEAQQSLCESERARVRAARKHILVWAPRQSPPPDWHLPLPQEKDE
UniProt P34810, sequence (P34810 whole entry, looked up): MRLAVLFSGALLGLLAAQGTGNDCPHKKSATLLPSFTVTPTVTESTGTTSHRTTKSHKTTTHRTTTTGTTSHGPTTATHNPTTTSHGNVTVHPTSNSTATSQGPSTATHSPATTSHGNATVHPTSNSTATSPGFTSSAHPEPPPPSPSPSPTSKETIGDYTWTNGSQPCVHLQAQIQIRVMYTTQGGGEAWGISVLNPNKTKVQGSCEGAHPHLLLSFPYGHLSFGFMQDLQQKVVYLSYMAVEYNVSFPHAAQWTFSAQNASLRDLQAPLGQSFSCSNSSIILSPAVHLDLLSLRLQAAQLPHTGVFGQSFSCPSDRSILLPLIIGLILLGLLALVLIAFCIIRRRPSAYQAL
UniProt O95273, sequence (O95273 whole entry, looked up): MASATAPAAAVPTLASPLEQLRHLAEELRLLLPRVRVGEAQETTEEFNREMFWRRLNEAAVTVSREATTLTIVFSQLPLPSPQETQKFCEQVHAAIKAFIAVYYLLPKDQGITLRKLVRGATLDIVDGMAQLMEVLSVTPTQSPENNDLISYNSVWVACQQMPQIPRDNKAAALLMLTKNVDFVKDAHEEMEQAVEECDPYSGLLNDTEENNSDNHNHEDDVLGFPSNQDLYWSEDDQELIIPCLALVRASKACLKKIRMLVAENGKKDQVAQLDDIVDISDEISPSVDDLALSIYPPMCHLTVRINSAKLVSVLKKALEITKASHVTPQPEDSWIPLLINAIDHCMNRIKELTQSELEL
UniProt Q92828, sequence (Q92828 whole entry, looked up): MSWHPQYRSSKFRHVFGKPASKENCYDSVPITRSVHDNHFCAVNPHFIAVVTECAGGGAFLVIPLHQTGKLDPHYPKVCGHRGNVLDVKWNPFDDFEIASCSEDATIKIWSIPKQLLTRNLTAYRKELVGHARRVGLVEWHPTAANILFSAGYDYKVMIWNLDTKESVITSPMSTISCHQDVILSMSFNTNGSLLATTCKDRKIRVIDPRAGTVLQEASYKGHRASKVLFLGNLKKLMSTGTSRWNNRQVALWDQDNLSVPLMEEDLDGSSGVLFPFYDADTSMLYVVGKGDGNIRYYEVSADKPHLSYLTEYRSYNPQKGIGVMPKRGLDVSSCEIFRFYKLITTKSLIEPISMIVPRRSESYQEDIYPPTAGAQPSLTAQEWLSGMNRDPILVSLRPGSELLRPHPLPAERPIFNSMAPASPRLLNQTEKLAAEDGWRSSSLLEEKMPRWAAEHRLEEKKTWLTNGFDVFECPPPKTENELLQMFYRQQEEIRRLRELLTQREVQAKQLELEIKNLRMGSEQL
UniProt P24311, sequence (P24311 whole entry, looked up): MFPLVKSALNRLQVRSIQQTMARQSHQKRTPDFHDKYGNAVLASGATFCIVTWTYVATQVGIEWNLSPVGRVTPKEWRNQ
UniProt P06493, sequence (P06493 whole entry, looked up): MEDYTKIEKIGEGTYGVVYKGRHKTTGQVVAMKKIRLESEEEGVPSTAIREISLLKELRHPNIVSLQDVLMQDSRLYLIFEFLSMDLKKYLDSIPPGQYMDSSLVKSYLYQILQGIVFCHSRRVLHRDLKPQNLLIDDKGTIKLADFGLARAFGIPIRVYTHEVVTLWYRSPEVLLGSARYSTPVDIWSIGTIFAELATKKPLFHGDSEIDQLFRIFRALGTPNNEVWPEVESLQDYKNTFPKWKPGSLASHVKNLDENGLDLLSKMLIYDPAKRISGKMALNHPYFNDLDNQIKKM

Row | Target | log2 fold change [1] | log2 fold change [2] | log2 fold change [3] | log2 fold change [4] | log2 fold change (Nexturastat A) | log2 fold change (vemurafenib) | log2 fold change [5] | log2 fold change [6] | log2 fold change (givinostat) | log2 fold change (barasertib)
1 | CPT2 (UniProt P23786) | 0.313 | -0.105 | 0.035 | 0.019 | -0.417 | 0.042 | 0.007 | 0.016 | 0.474 | 0.013
2 | CDK1 (UniProt P06493) | 0.017 | -0.017 | 0.004 | 0.036 | -0.015 | 0.029 | 0.02 | 0.001 | 0.048 | 0.001
3 | C4A (UniProt P0C0L4) | -0.154 | 0.19 | 0.111 | 0.215 | -0.008 | 0.148 | -0.02 | -0.287 | 0.001 | 0.021
4 | COX7B (UniProt P24311) | 0.048 |  | 0.045 | 0.094 | -0.056 | -0.148 | 0.136 | -0.188 | -0.013 | -0.025
5 | CMTM3 (UniProt Q96MX0) | 0.052 |  | 0.117 | -0.027 | -0.119 | 0 | 0.001 | -0.024 | -0.016 | 0.098
6 | CSE1L (UniProt P55060) | 0.021 | -0.006 | 0.068 | 0.083 | -0.068 | 0.029 | 0.063 | 0.009 | 0.004 | 0.042
7 | CLN8 (UniProt Q9UBY8) | -0.018 | 0.081 | -0.085 |  |  | -0.001 | -0.109 | -0.132 | -0.086 | 0.051
8 | C15orf41 (UniProt Q9Y2V0) | 0.022 | -0.026 | -0.017 | -0.002 | -0.006 | 0.015 | 0.032 |  | -0.012 | 
9 | COX20 isoform 2 (UniProt Q5RI15) | 0.035 | -0.041 | 0.102 | 0.036 | -0.038 | -0.036 | -0.041 | 0.069 | -0.04 | -0.03
10 | C22orf39 (UniProt Q6P5X5) | -0.033 | 0.059 | -0.058 | -0.008 | -0.024 |  | 0.205 | 0.017 | 0.044 | -0.042
11 | COPS3 isoform 2 (UniProt Q9UNS2) | -0.154 | 0.03 | 0.066 | -0.128 | -0.113 | -0.303 | -0.14 | -0.162 |  | 0.065
12 | COPS8 (UniProt Q99627) | 0.031 | -0.04 | 0 | -0.09 | 0.126 | -0.003 | -0.031 | -0.056 | 0.049 | 0.009
13 | CDK19 (UniProt Q9BWU1) | -0.032 | 0.212 | 0.246 |  | -0.039 | 0.057 | -0.026 | -0.109 | -0.133 | 
14 | CIZ1 (UniProt Q9ULV3) | -0.02 | -0.027 | -0.022 | 0.059 | 0.011 | -0.018 | -0.007 | -0.033 | 0.017 | 0.001
15 | CCNT2 (UniProt O60583) | 0.092 | 0.042 | -0.057 |  | 0.348 |  | -0.031 | 0.211 |  | 
16 | CLSPN (UniProt Q9HAW4) | -0.048 | 0.003 | -0.025 | -0.035 | 0.006 | 0.041 | 0 | -0.012 | -0.032 | 0.006
17 | CHST10 (UniProt O43529) | 0.067 | -0.096 | -0.092 | -0.052 | 0.05 |  | -0.015 | -0.097 | 0.069 | -0.025
18 | CRTC1 isoform 2 (UniProt Q6UUV9) | -0.001 | 0.195 | -0.086 | 0.073 | 0.24 | -0.035 | 0.051 |  | 0.158 | 0.015

Row | Target | log2 fold change [1] | log2 fold change [2] | log2 fold change [3] | log2 fold change [4] | log2 fold change (Nexturastat A) | log2 fold change (vemurafenib) | log2 fold change [5] | log2 fold change [6] | log2 fold change (givinostat) | log2 fold change (barasertib)
19 | COX17 (UniProt Q14061) | -0.015 | -0.358 |  | 0.024 | 0 | 0.029 |  | 0.025 | 0.029 | 
20 | CDK17 isoform 2 (UniProt Q00537) | 0.105 |  | 0.061 | -0.051 | 0.172 | -0.098 | -0.085 | 0.042 | 0.003 | 0.055
21 | CHMP4B (UniProt Q9H444) | 0.181 | 0.008 | -0.073 | 0.007 | -0.04 | -0.036 | -0.126 | -0.02 | -0.061 | 0.001
22 | CRTC3 (UniProt Q6UUV7) | -0.017 | 0.087 | 0.033 |  | -0.049 | -0.093 | 0.144 | -0.543 (active) |  | 0.035
23 | CRYM-AS1 (UniProt A6NIL9) | 0.239 | -0.066 |  | -0.224 | 0.332 | 0.161 |  | -0.049 | 0.189 | -0.036
24 | COG2 (UniProt Q14746) | -0.064 | 0 |  | 0.096 | 0.432 |  |  | -0.59 | 0.048 | 
25 | CORO2A (UniProt Q92828) | 0.014 | 0.157 | 0.01 |  |  | 0.063 | 0.054 | 0.026 | 0.002 | 0.065
26 | CASP10 isoform 4 (UniProt Q92851) | 0.015 | 0.026 | 0.085 | 0 | 0.125 | -0.015 | 0.014 | 0.034 |  | 0.121
27 | CCNC (UniProt P24863) | 0.207 | -0.072 |  | 0.031 | 0.008 | 0.105 |  | -0.086 | 0.011 | -0.024
28 | CCNDBP1 (UniProt O95273) | -0.104 | 0.027 |  |  |  | -0.074 |  | -0.091 | -0.046 | 0.088
29 | CAB39L (UniProt Q9H9S4) | -0.142 | -0.008 | 0.004 | -0.043 | 0.003 | -0.013 | -0.001 |  | -0.025 | 0.043
30 | CLINT1 (UniProt Q14677) |  |  |  | -0.007 | 0.259 | 0.051 |  | -0.017 |  | 0.017
31 | CCDC187, A0A1W2PQX5 |  | -0.105 |  |  | 0.003 |  |  |  |  | 
32 | CD68 (UniProt P34810) | 0.037 |  |  |  |  |  |  | -0.06 | -0.091 | -0.313
33 | CCND3 (UniProt P30281) |  | 0.046 | 0.063 |  | -0.004 | -0.077 | -0.028 | -0.062 | 0.021 | 0.079
34 | CLN3 (UniProt Q13286) |  | 0.004 | -0.025 | -0.093 | -0.039 | 0.147 | -0.119 | -0.09 | 0.02 | -0.027
35 | CNOT4 isoform 9 (UniProt O95628) |  | -0.034 | 0.003 | 0.017 |  | -0.059 | 0.006 | -0.171 | 0.053 | 0.015
36 | CLN5 (UniProt O75503) | 0.031 |  | 0.058 | 0.068 | 0.012 |  | 0.104 | -0.54 | -0.17 | 0.06
